Here are results for 24 compounds from PubChem BioAssay (EPA / NIEHS).

Each structure is given as a SMILES string. Inconclusive results are not listed. Calls of active or inactive are those of the source. How the source made its calls, unless noted: active means hit-call score of the fitted dose curve at least 0.9, where 1 is the maximum; inactive means score below 0.9.

The target of test [1] is Retinoic acid receptor alpha (Homo sapiens) (UniProt P10276). The experiment in a line: ATG_RARa_TRANS: Attagene TRANS-FACTORIAL HepG2 Assay for human Retinoic Acid Receptor alpha (RARa) (AID 2283005; active means hit-call score of the fitted dose curve at least 0.9, where 1 is the maximum). The essentials:
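Reporter transcripts, measured by RT-PCR with fluorescent labeling and capillary electrophoresis after 24 h dosing, reflect activity of an exogenous human RARa–GAL4 fusion in transiently transfected HepG2. Fitted for increase relative to DMSO.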

Test [2] can be described thus: BSK_BT_PBMCCytotoxicity: PBMC Cytotoxicity Assessment in the BioMAP Diversity Plus: BT Assay (AID 2284225).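 Further: PBMC viability measured by Alamar Blue dye reduction fluorescence.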 Conditions: primary human B cells with PBMC. The essentials: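 75,000 cells/well; cpd 1 h → SEB + TSST-1 (20 ng/mL final each) → 90 h → Alamar Blue 6 h → fluor. 546/580 nm. DMSO = neg. control/baseline.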
Read-out in test [3]: Secreted IgG (sIgG), gene 3500
The experiment in a line: BSK_BT_sIgG: BioMAP Diversity Plus: BT Assay for Secreted IgG (sIgG) Biomarker Activity (AID 2284226). Conditions: primary human B cells with PBMC. The essentials: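 Secreted IgG from a human primary B cell–PBMC co-culture was measured by ELISA 24 hours after dosing, with DMSO defining baseline activity.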

Read-out in test [4]: Tumor necrosis factor (Homo sapiens) (UniProt P01375)
The experiment in a line: BSK_BT_xTNFa: BioMAP Diversity Plus: BT Assay for Tumor necrosis factor alpha (TNF-alpha) Biomarker Activity (AID 2284230). Conditions: primary human B cells with PBMC. The essentials:
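Compounds were added to a B cell plus PBMC co-culture, and after 24 h secreted TNF-alpha was quantified with Luminex xMAP technology, with responses fitted upward from the DMSO control.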

Read-out in test [5]: Vascular cell adhesion molecule 1 (VCAM1), VCAM1 (gene 7412)
The experiment in a line: BSK_MyoF_VCAM1: BioMAP Diversity Plus: MyoF Assay for Vascular cell adhesion molecule 1 (VCAM1) Biomarker Activity (AID 2284231). The note with it: primary human lung fibroblasts. The essentials:
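ELISA readout of VCAM-1 on human lung fibroblast cultures 24 hours after dosing, analyzed for signal gain relative to DMSO. Overt cytotoxicity was checked by sulforhodamine B total-protein staining in parallel cultures.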

Read-out in test [6]: Collagen III, COL3A1 (gene 1281)
The experiment in a line: BSK_MyoF_CollagenIII: BioMAP Diversity Plus: MyoF Assay for Collagen III Biomarker Activity (AID 2284239). Conditions: primary human lung fibroblasts. The essentials: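 Collagen III biomarker quantified by ELISA in human lung fibroblast cultures 24 h after dosing. Activity fitted in the positive direction against DMSO as baseline.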

Read-out in test [7]: Interleukin 17F (IL17F), IL17F (gene 112744)
The experiment in a line: BSK_BT_xIL17F: BioMAP Diversity Plus: BT Assay for Interleukin 17F (IL17F) Biomarker Activity (AID 2284243). The note with it: primary human B cells with PBMC. The essentials: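 Human B cells co-cultured with PBMC; secreted IL-17F quantified by LumineX xMAP 24 hours after chemical dosing. Activity fitted in the positive direction against DMSO negative control as baseline.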

Read-out in test [8]: Actin alpha 1 (ACTA1), ACTA1 (gene 58)
The experiment in a line: BSK_MyoF_ACTA1: BioMAP Diversity Plus: MyoF Assay for Actin alpha 1 (ACTA1) Biomarker Activity (AID 2284244). The note with it: primary human lung fibroblasts. The essentials: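 Measured by ELISA: alpha-smooth muscle actin in human primary lung fibroblasts 24 h after dosing, with DMSO as baseline and upward signal change as the fitted direction.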

Read-out in test [9]: Interleukin 2 (IL2), IL2 (gene 3558)
The experiment in a line: BSK_BT_xIL2: BioMAP Diversity Plus: BT Assay for Interleukin 2 (IL2) Biomarker Activity (AID 2284245). The note with it: primary human B cells with PBMC. The essentials: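 Secreted interleukin-2 from human B cell/PBMC co-cultures, measured 24 h post-dosing by Luminex multiplex immunoassay. Upward-direction curve fitting against DMSO baseline.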

Read-out in test [10]: Basic fibroblast growth factor (bFGF), FGF2 (gene 2247)
The experiment in a line: BSK_MyoF_bFGF: BioMAP Diversity Plus: MyoF Assay for Basic fibroblast growth factor (bFGF) Biomarker Activity (AID 2284246). Conditions: primary human lung fibroblasts. The essentials: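 In this multiplexed cell system, lung fibroblasts (human primary) receive test chemical for 24 h before ELISA detection of bFGF; DMSO defines baseline and the analysis direction is positive.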

Read-out in test [11]: Plasminogen activator inhibitor-1 (PAI1), SERPINE1 (gene 5054)
The experiment in a line: BSK_MyoF_PAI1: BioMAP Diversity Plus: MyoF Assay for Plasminogen activator inhibitor-1 (PAI1) Biomarker Activity (AID 2284256).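 On outcome: PAI-1 protein level measured by ELISA in fibroblast cultures; PAI-1 read 24 h after compound addition.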 Conditions: primary human lung fibroblasts. The essentials:
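Human lung fibroblasts (MyoF system) were exposed to test chemicals for 24 h, then PAI-1 was quantified by ELISA. Activity was fitted in the positive (signal-gain) direction relative to DMSO vehicle as baseline.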

Read-out in test [12]: Interleukin-8 (IL8), CXCL8 (gene 3576)
The experiment in a line: BSK_MyoF_IL8: BioMAP Diversity Plus: MyoF Assay for Interleukin-8 (IL8) Biomarker Activity (AID 2284261). The note with it: primary human lung fibroblasts. The essentials: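 IL-8 quantified by ELISA after 24 h compound exposure of primary human lung fibroblasts. SRB staining of parallel cultures flagged cytotoxicity; DMSO served as baseline.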

Read-out in test [13]: Decorin, DCN (gene 1634)
The experiment in a line: BSK_MyoF_Decorin: BioMAP Diversity Plus: MyoF Assay for Decorin Biomarker Activity (AID 2284265). The note with it: primary human lung fibroblasts. The essentials: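 Decorin protein was quantified by ELISA 24 h after chemical addition to primary human lung fibroblasts and analysed as increase over DMSO. Cytotoxicity was tracked in parallel cultures by SRB total-protein staining read at 560 nm.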

A short description of test [14]: BSK_MyoF_SRB: Viability Assessment in the BioMAP Diversity Plus: MyoF Assay (AID 2284267).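 Further: total protein by SRB absorbance in parallel cultures as cytotoxicity measure; cells assessed 24 h after compound addition.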 The note with it: primary human lung fibroblasts. The essentials:
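Cytotoxicity in primary human lung fibroblasts is gauged by SRB total-protein staining 24 h after dosing, with DMSO as the negative control.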

For test [15], the target named is Androgen receptor (Homo sapiens) (UniProt P10275). The experiment in a line: ATG_AR_TRANS: Attagene TRANS-FACTORIAL HepG2 Assay for human Androgen Receptor (AR) (AID 2282973; active means hit-call score of the fitted dose curve at least 0.9, where 1 is the maximum). The note with it: HepG2 Attagene TRANS-FACTORIAL AR reporter transcription. The essentials:
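Transcriptional activity of an exogenous AR–Gal4 fusion read as GAL4-UAS reporter transcript levels in transfected human HepG2 cells after 24 h dosing. Detection via RT-PCR, 6-FAM labelling, HpaI digest and capillary electrophoresis; increase over DMSO baseline.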

Test [16] deals with Bile acid receptor (Homo sapiens) (UniProt Q96RI1). The experiment in a line: OT_FXR_FXRSRC1_1440: Odyssey Thera (OT) 24-hour HEK293T Protein-Complementation Assay for Farnesoid X receptor/SRC-1 Co-activator (AID 2283384; active means hit-call score of the fitted dose curve at least 0.9, where 1 is the maximum). The essentials:
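Cell-based binding reporter: interaction of FXR with SRC-1 brings reporter fragments together, giving a fluorescence signal read 24 h after dosing of HEK293T cells.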

In test [17] the target is rat Thyrotropin Releasing Hormone Receptor (TRH), Trhr (gene 25570) (UniProt Q01717). The experiment in a line: NVS_GPCR_rTRH: NovaScreen (NVS) G Protein-Coupled Receptor Assay for rat Thyrotropin Releasing Hormone Receptor (TRH) (AID 2283329; active means hit-call score of the fitted dose curve at least 0.9, where 1 is the maximum;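 further: hit means lower bound tracer signal versus DMSO baseline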). The essentials: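 Rat forebrain membrane prep, radioligand displacement, filter scintillation readout at 4 h. Single conc 25 uM, duplicate; actives retested as concentration series. DMSO = negative control/baseline.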
rat Thyrotropin Releasing Hormone Receptor (TRH), Trhr (gene 25570), sequence (Q01717 whole entry, looked up): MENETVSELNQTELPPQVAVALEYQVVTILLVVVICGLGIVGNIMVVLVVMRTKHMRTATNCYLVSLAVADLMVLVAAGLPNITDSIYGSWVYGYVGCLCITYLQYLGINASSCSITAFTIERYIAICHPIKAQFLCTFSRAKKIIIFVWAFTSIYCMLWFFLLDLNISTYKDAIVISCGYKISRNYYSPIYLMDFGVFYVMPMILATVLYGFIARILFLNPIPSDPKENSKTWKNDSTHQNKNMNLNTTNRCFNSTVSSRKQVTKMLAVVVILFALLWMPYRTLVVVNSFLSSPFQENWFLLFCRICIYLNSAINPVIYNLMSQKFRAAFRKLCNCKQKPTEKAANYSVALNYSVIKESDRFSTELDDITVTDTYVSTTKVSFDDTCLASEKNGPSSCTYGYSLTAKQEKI

Test [18] in a line: CEETOX_H295R_MTT_cell_viability: Viability Assessment in the CeeTox HT-H295R MTT Assay (AID 2283718).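 On AC50: curve fitted both ways so AC50 may mark viability loss or gain.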 The essentials: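 MTT reduction (0.5 mg/ml, 4 h at 37 C; absorbance at 570 and 650 nm) gave viability as background-corrected percent change versus controls. H295R cells had 48 h forskolin (10 uM) prestimulation, then 48 h chemical exposure at 0.1% DMSO.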
The target of test [19] is human Retinoic Acid Receptor beta (RARb), RARB (gene 5915) (UniProt P10826). The experiment in a line: ATG_RARb_TRANS: Attagene TRANS-FACTORIAL HepG2 Assay for human Retinoic Acid Receptor beta (AID 2283004; active means hit-call score of the fitted dose curve at least 0.9, where 1 is the maximum). The essentials:
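Induction of reporter mRNA from a chimeric RARb-Gal4 construct was measured by RT-PCR, FAM labelling, HpaI digestion and capillary electrophoresis. Measurements followed 24 h compound treatment of transiently transfected human HepG2 liver cells, with DMSO as baseline.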

For test [20], the target named is human Retinoic Acid Receptor gamma (RARg), RARG (gene 5916) (UniProt P13631). The experiment in a line: ATG_RARg_TRANS: Attagene TRANS-FACTORIAL HepG2 Assay for human Retinoic Acid Receptor gamma (RARg) (AID 2283009; active means hit-call score of the fitted dose curve at least 0.9, where 1 is the maximum). The essentials:
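HepG2, RARg-GAL4 TRANS system, 24 h exposure; reporter mRNA by RT-PCR + CE fluorescence; increase over DMSO.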

What is called AC50 is the midpoint of the concentration-response curve, whichever way the signal moves.

Androgen receptor (Homo sapiens), sequence (P10275 whole entry, looked up, the tested form may be a part): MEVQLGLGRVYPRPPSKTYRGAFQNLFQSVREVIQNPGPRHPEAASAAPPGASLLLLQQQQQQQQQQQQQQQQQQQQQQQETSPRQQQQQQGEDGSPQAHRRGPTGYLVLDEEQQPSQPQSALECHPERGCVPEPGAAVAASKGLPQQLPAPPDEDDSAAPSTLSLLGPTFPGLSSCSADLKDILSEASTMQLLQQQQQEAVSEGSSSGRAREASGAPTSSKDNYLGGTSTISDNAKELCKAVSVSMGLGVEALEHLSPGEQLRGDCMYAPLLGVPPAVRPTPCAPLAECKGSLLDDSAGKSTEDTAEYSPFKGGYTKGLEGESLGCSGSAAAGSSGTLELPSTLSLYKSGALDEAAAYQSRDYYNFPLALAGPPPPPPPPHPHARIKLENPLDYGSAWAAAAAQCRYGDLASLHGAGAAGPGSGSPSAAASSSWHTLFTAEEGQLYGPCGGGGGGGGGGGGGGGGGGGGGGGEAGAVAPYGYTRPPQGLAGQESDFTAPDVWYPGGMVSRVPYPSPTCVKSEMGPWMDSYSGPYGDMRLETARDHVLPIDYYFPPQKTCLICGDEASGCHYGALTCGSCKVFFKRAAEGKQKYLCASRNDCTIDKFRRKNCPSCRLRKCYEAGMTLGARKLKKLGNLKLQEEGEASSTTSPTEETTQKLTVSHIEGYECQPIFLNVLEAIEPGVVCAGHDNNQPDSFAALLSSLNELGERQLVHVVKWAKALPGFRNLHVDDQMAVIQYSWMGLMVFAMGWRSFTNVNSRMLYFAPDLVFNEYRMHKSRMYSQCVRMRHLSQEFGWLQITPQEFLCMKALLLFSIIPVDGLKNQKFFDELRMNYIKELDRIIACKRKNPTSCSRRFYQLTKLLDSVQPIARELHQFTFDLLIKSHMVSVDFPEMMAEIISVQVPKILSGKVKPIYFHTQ
Retinoic acid receptor alpha (Homo sapiens), sequence (P10276 whole entry, looked up, the tested form may be a part): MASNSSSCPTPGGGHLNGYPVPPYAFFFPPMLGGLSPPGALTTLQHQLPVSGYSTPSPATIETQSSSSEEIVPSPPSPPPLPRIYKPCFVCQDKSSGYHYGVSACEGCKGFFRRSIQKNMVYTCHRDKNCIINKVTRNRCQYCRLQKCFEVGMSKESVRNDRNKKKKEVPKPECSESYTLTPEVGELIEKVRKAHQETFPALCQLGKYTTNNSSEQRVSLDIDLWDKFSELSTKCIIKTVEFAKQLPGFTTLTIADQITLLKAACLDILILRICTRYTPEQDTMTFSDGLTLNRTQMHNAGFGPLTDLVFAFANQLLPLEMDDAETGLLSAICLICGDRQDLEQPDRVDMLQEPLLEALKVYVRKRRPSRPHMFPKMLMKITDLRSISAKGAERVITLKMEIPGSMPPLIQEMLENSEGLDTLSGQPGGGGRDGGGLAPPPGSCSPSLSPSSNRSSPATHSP
human Retinoic Acid Receptor beta (RARb), RARB (gene 5915), sequence (P10826 whole entry, looked up, the tested form may be a part): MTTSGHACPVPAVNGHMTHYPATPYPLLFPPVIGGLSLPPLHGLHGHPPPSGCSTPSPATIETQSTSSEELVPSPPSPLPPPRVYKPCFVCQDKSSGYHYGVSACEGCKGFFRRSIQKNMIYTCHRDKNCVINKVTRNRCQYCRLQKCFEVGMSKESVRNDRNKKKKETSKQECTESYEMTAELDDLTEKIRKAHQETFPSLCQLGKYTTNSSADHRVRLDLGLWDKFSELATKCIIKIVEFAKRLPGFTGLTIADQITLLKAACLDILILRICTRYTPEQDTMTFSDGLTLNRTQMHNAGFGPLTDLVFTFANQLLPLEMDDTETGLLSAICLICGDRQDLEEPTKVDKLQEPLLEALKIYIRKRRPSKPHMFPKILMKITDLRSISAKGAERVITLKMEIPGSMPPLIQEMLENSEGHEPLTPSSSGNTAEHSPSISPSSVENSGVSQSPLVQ
Tumor necrosis factor (Homo sapiens), sequence (P01375 whole entry, looked up): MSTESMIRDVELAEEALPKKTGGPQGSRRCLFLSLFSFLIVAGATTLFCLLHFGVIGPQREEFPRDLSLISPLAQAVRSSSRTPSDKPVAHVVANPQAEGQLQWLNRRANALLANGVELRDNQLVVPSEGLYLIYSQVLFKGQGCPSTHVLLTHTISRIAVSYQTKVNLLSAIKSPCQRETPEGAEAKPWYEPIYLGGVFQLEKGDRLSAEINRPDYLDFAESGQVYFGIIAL
Bile acid receptor (Homo sapiens), sequence (Q96RI1 whole entry, looked up, the tested form may be a part): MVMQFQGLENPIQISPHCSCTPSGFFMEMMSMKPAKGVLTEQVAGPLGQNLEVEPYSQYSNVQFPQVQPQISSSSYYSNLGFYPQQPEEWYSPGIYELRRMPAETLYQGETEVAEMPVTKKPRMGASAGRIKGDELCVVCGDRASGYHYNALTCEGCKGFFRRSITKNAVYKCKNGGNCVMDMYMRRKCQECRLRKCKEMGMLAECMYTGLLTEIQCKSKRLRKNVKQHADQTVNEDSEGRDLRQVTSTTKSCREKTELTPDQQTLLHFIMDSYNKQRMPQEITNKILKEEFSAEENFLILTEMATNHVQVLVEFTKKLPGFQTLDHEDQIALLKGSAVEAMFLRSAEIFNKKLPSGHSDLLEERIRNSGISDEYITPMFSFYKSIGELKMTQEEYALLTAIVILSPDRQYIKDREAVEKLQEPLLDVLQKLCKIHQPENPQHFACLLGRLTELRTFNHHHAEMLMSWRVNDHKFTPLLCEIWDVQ
human Retinoic Acid Receptor gamma (RARg), RARG (gene 5916), sequence (P13631 whole entry, looked up, the tested form may be a part): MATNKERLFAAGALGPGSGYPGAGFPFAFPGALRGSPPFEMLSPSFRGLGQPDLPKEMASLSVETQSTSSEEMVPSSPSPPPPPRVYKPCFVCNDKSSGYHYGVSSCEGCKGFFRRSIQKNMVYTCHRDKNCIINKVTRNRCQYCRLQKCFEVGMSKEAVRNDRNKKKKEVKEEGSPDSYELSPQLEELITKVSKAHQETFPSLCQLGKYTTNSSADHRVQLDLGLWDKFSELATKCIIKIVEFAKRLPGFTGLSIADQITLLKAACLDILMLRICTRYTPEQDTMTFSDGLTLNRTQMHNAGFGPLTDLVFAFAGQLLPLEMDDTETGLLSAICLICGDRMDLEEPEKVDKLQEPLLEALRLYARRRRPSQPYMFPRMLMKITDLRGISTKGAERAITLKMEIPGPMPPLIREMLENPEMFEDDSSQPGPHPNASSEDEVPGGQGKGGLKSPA

Take `Nc1ccc(-c2ccc(N)c(N)c2)cc1N`: the outcome in test [1], in [2], in test [4], in test [6], in test [9] and in [10] was inactive. Further, the outcome in [11], in test [12], in [13] and in test [14] was inactive. Moreover, the AC50 is 15.4 µM (active) in test [3], 20 µM (active) in test [5], 23.6 µM (active) in test [7] and 20 µM (active) in test [8].
Take `Cc1ccc(C)c2ccccc12`: the compound was classed as inactive in [15] and in test [16].
With `COc1cc(OC)nc(Oc2cccc(Oc3nc(OC)cc(OC)n3)c2C(=O)O)n1`, the compound was called inactive in [15], in test [17] and in test [16].
Regarding `CC(=O)c1cc2c(cc1C)C(C)(C)C(C)CC2(C)C` (centres undefined), the call in test [17] and in [18] was inactive.
Consider `CN(C)N`, for which the compound was classed as inactive in test [15].
Turning to `C[C@]12CC[C@H](O)C[C@H]1CC[C@@H]1[C@@H]2C[C@@H](O)[C@]2(C)[C@@H](C3=CC(=O)OC3)CC[C@]12O`, the result in test [15] was inactive. Moreover, in test [18], the concentration at half-maximal activity (AC50) was 2.57 µM (active).
For the compound `O=P(O)(Oc1ccccc1)Oc1ccccc1`, the compound was called inactive in test [17] and in test [16].
`CCC1CCC(=O)O1` (centres undefined): the compound was called inactive in [19] and in [1].
Consider `O=c1[nH]c(Cl)c(Cl)cc1Cl`, for which the compound was called inactive in test [15], in [2], in [3], in test [4], in [5] and in test [6]. The outcome in test [7], in test [8], in test [9], in [10], in test [11] and in test [12] was inactive. Also, the outcome in [13] and in test [14] was inactive.
Turning to `ClC1=C(Cl)[C@]2(Cl)[C@@H]3[C@@H](Cl)[C@H](Cl)C[C@@H]3[C@@]1(Cl)C2(Cl)Cl`, in test [20], the compound was called inactive.
For `C=CC(=O)OCCO`, in test [17], the call was inactive. In addition, in test [18], the AC50 was 26.7 µM (active).
`CC(C)(C)C(=O)CCl`: the AC50 was 12.9 µM (active) in test [2], 8.03 µM (active) in test [3], 20 µM (active) in [5] and 32.9 µM (active) in test [11]. Further, the result in test [4], in [6], in [7], in test [8], in test [9] and in [10] was inactive. Also, the outcome in test [12], in test [13] and in test [14] was inactive.
In the case of `[N-]=[N+]=CC(=O)OC[C@H](N)C(=O)O`, the call in test [1] was inactive.
For `CC(O)CN(CC(C)O)CC(C)O` (centres undefined), in [16], the compound was classed as inactive.
With `CCCCOP(=O)(O)OCCCC`, the outcome in test [15] was inactive.
Still for that read-out and setting: under `Nc1ccccc1C(=O)Oc1ccc2ccccc2c1` stands “inactive”.
Turning to `O=S(=O)(O)OOS(=O)(=O)O`, the compound was called inactive in test [17].
As to `CCCOC(=O)c1ccccc1C(=O)OCCC`, the outcome in test [2], in test [4], in test [5], in [6], in test [7] and in [8] was inactive. Further, the result in test [9], in test [10], in test [11], in test [12], in test [13] and in [14] was inactive. For the same compound, the AC50 in test [3] is 20 µM (active).
`Nc1c(Cl)c(Cl)c(Cl)c(Cl)c1Cl`: the compound was called inactive in test [15], in test [19], in test [1] and in [20].
As for `Oc1ccc(Cl)cc1`, the result in test [19] and in test [17] was inactive.
In the case of `c1cc(OCC2CO2)ccc1Cc1ccc(OCC2CO2)cc1` (centres undefined), in [15], the compound was called inactive.
Turning to `N#Cc1cc(I)c(O)c(I)c1`, the call in test [15], in test [19], in test [1] and in test [20] was inactive.
On to `CCOC(=O)COc1ccc(Cl)cc1Cl`, for which the compound was classed as inactive in test [19].
Regarding `CCOC(=O)NC(=S)Nc1ccccc1NC(=S)NC(=O)OCC`, the result in test [19] was inactive.
